Laboratory results as given in PubChem BioAssay (NCATS).
Where “and” joins values, the source holds several entries; their conditions need not be identical. Identical values can stand only once. Results filed as inconclusive are left out. Calls of active or inactive are those of the source. Unless noted, the call rests on the fitted dose curve.

Experiments:
[1] = molecular target: Peroxisome proliferator-activated receptor delta (Homo sapiens) (UniProt Q03181); test: qHTS assay for small molecule agonists of peroxisome proliferator-activated receptor delta signaling (AID 588534);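 further: 0% = DMSO basal wells and 100% = positive control agonist at 10 µM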
How it was run: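 Fluorescence from CCF4 substrate cleavage by beta-lactamase reporter, read 2 hrs at RT, measured agonist activity. Compounds were tested with 18 hrs exposure at 37 C. Concentration-response data fitted to Hill equation.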

[2] = qHTS assay for small molecule antagonists of peroxisome proliferator-activated receptor delta signaling (AID 588535; active means well fitted inhibition curve with a large enough effect in the signal ratio, with a control signal flat, not every such curve was filed as active; the % refers to the signal ratio;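 on max response: cells co-treated with a PPAR-delta agonist as stimulator during compound exposure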); details: HEK293T PPARd-UAS-bla, beta-lactamase FRET ratio, 18 h; 460 nm channel
How it was run: (§1)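 HEK293T PPAR-delta-UAS-bla cells, 4000/well, 2% charcoal/dextran FBS; 5 h 37 C; cpd titration; 18 h 37 C; CCF4 2 h RT; FI 460/530 nm; Hill fit → IC50, efficacy.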

[3] = molecular target: Peroxisome proliferator-activated receptor delta (Homo sapiens) (UniProt Q03181); test: as above
How it was run: as §1

[4] = molecular target: Peroxisome proliferator-activated receptor gamma (Homo sapiens) (UniProt P37231); test: qHTS assay for small molecule agonists of peroxisome proliferator-activated receptor gamma signaling (AID 588536; active means well fitted curve in the direction sought with a large enough effect in the signal ratio, with a control signal flat, not every such curve was filed as active; the % refers to the signal ratio;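 further: 0% = DMSO basal wells and 100% = rosiglitazone at 2 µM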)
How it was run: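 HEK293 UAS-bla reporter line, 1% charcoal/dextran FBS; titration, 16 h, 37 C; CCF4 loading 2 h RT; fluorescence 460/530 nm. Normalized to rosiglitazone 2 uM = 100%, DMSO = 0%.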

[5] = molecular target: Peroxisome proliferator-activated receptor gamma (Homo sapiens) (UniProt P37231); test: qHTS assay for small molecule antagonists of peroxisome proliferator-activated receptor gamma signaling (AID 588537; active means well fitted inhibition curve with a large enough effect in the signal ratio, with a control signal flat, not every such curve was filed as active; the % refers to the signal ratio;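 further: reporter cells co-stimulated with 50 nM rosiglitazone agonist during compound treatment; % of control where 0% means no effect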)
How it was run: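 Antagonist mode, beta-lactamase reporter in HEK293; charcoal/dextran FBS 1%; 3000 cells/well, 37 C 6-6.5 h; cpd titration + rosiglitazone 50 nM final, 16 h 37 C; CCF4, 2 h RT; 460/530 nm; Hill fit → IC50, efficacy.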

[6] = molecular target: Vitamin D3 receptor (Homo sapiens) (UniProt P11473); test: qHTS assay for small molecule antagonists of vitamin D receptor signaling (AID 588541);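 further: receptor activated by calcitriol during compound treatment; series mostly up to about 77 µM; on the % scale 0 is the no-effect control and ±100 the full control effect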
How it was run: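 Antagonist-mode beta-lactamase reporter assay: HEK293T VDR-UAS-bla cells were exposed to titrated compound alongside 1-alpha,25-dihydroxyvitamin D3 at 3 nM final for 16 h. Values were normalized to the 50 nM agonist control and DMSO basal, with IC50 and efficacy from Hill equation fits.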

[7] = molecular target: Vitamin D3 receptor (Homo sapiens) (UniProt P11473); test: qHTS assay for small molecule agonists of vitamin D receptor signaling (AID 588543);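 further: 0% = DMSO basal and 100% = reference agonist control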
How it was run: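 qHTS in agonist mode: compound titrations stimulate a VDR-driven β-lactamase reporter in HEK293T cells over 16 h at 37 °C. Response normalized to 50 nM 1α,25-dihydroxyvitamin D3 = 100%, DMSO = 0%; Hill fitting gives EC50 and maximal response.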

[8] = qHTS assay for small molecule agonists of retinoid X receptor alpha signaling (AID 588544); details: HEK293T RXRa-UAS-bla, beta-lactamase reporter, 18 h; 530 nm emission
[9] = molecular target: Retinoic acid receptor RXR-alpha (Homo sapiens) (UniProt P19793); test: as above
[10] = molecular target: Thyroid hormone receptor beta (Homo sapiens) (UniProt P10828); test: qHTS assay for small molecule agonists of thyroid hormone receptor beta signaling (AID 588545);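 further: 0% = DMSO only and 100% = 10 nM T3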
How it was run: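 TR-UAS-bla GripTite HEK 293 cells (2500/well, medium with 2% charcoal/dextran FBS) were treated in agonist mode for 18 h at 37 C, titrated. Beta-lactamase was read by CCF4 ratio after 2 h; normalized to 10 nM T3 (100%) and DMSO, Hill-fitted for EC50 and efficacy.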

[11] = qHTS assay for small molecule antagonists of retinoid X receptor alpha signaling (AID 588546; active means well fitted inhibition curve with a large enough effect in the signal ratio, with a control signal flat, not every such curve was filed as active; the % refers to the signal ratio;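 further: cells stimulated with 9-cis-retinoic acid as agonist; on the % scale 0 is the no-effect control and ±100 the full control effect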); details: HEK293T RXRa-UAS-bla, beta-lactamase ratio, antagonist mode; measured here: W530 green channel, cytotoxicity proxy
How it was run: (§2)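 Beta-lactamase reporter inhibition, read as CCF4 fluorescence ratio (ex 405, em 460/530 nm) after 2 h at RT. HEK293T UAS-bla cells, 2500/well, were stimulated with 9-cis-RA at 500 or 100 nM final alongside test compound for 18 h at 37 C.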

[12] = molecular target: Retinoic acid receptor RXR-alpha (Homo sapiens) (UniProt P19793); test: as above; details: HEK293T RXRa-UAS-bla, beta-lactamase ratio, antagonist mode
How it was run: as §2

[13] = molecular target: Thyroid hormone receptor beta (Homo sapiens) (UniProt P10828); test: qHTS assay for small molecule antagonists of thyroid hormone receptor beta signaling (AID 588547; active means well fitted inhibition curve with a large enough effect in the signal ratio, with a control signal flat, not every such curve was filed as active; the % refers to the signal ratio;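 further: cells stimulated with 0.4 nM T3 agonist during compound exposure; series mostly up to about 77 µM; on the % scale 0 is the no-effect control and ±100 the full control effect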); details: TR-UAS-bla HEK293, beta-lactamase ratio, antagonist mode, 18 h
How it was run: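 Inhibition of T3-driven (0.4nM final) beta-lactamase reporter activity was measured over 0.59 nM to 92 uM compound after 18 h at 37 C. The cells were GripTite HEK293 TR-UAS-bla in charcoal/dextran-stripped serum, with CCF4 ratio read-out and IC50 from Hill fits.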

[14] = molecular target: Voltage-gated inwardly rectifying potassium channel KCNH2 (Homo sapiens) (UniProt Q12809); test: qHTS Assay for Small Molecule Inhibitors of the Human hERG Channel Activity (AID 588834; active means well fitted curve in the direction sought with a large enough effect; an effect the other way counts as inactive or inconclusive;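 further: top concentration of the series differs between compounds; on the % scale 0 is the no-effect control and ±100 the full control effect; lower thallium flux fluorescence means stronger hERG block; nearly all actives have a fitted effect of over 50% in size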)
How it was run: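 Measured: FluxOR fluorescence after thallium stimulation in U2OS cells transduced with hERG by baculovirus. Compounds pre-incubated around 10 min; medium Opti-MEM with 2% FCS. AC50 from Hill equation.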

[15] = molecular target: Luciferin 4-monooxygenase (Photinus pyralis) (UniProt P08659); test: Biochemical firefly luciferase enzyme assay for NPC (AID 624030; active means well fitted curve in the direction sought with a large enough effect; an effect the other way counts as inactive or inconclusive;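 further: purified P. pyralis luciferase at 10 nM with luciferin and ATP substrate; series mostly up to about 59 µM; 0% = DMSO and -100% = full luciferase inhibition by PTC124 control; nearly all actives have a fitted effect of over 70% in size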)
How it was run: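 Direct inhibition of firefly luciferase enzyme (10 nM final, 50 mM Tris Acetate) assessed by luminescence within 5 minutes. Percent activity scaled between DMSO and PTC124 positive control, with concentration-effect curves classified by fit quality and response.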

[16] = S16 Schwann cell viability assay (CellTiter-Glo assay) (AID 624031; active means well fitted curve in the direction sought with a large enough effect; an effect the other way counts as inactive or inconclusive;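 further: native untransfected S16 rat Schwann cells; series mostly up to about 58 µM; plate controls were DMSO-treated cells for no effect and cell-free wells for full effect; nearly all actives have a fitted effect of over 70% in size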)
How it was run: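 Counter-screen for cytotoxicity: parental S16 rat Schwann cells lacking the PMP22 reporters, treated 24 h with compound, viability from cellular ATP by CellTiter-Glo luminescence, normalized to DMSO (0%) and no-cell wells.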

[17] = S16 Schwann cell PMP22 intronic element firefly luciferase assay (AID 624032; active means well fitted curve in the direction sought with a large enough effect; an effect the other way counts as inactive or inconclusive;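 further: series mostly up to about 58 µM; plate controls were DMSO for no effect and PTC124 positive control mean for full effect; nearly all actives have a fitted effect of over 30% in size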)
How it was run: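 Luciferase reporter of PMP22 intronic-element expression in stably transfected S16 rat Schwann cells, read by ONE-Glo luminescence after 24 h compound exposure at 37 C. Activity scaled between DMSO (0%) and positive-control PTC124; concentration-effect curves quality-classified.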

Sequence of Peroxisome proliferator-activated receptor delta (Homo sapiens) (Q03181 whole entry, looked up): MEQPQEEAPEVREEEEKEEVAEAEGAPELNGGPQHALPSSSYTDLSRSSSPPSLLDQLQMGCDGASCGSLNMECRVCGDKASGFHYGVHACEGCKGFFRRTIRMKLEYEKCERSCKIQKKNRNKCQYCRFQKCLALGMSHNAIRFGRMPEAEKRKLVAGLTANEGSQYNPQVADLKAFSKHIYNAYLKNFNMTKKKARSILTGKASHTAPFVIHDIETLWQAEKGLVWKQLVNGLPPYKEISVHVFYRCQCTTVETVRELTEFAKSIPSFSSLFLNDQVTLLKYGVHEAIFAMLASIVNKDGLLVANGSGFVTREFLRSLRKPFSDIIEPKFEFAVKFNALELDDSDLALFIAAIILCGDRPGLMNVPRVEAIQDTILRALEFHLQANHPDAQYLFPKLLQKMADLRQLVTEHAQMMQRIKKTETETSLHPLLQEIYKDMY
Sequence of Peroxisome proliferator-activated receptor gamma (Homo sapiens) (P37231 whole entry, looked up): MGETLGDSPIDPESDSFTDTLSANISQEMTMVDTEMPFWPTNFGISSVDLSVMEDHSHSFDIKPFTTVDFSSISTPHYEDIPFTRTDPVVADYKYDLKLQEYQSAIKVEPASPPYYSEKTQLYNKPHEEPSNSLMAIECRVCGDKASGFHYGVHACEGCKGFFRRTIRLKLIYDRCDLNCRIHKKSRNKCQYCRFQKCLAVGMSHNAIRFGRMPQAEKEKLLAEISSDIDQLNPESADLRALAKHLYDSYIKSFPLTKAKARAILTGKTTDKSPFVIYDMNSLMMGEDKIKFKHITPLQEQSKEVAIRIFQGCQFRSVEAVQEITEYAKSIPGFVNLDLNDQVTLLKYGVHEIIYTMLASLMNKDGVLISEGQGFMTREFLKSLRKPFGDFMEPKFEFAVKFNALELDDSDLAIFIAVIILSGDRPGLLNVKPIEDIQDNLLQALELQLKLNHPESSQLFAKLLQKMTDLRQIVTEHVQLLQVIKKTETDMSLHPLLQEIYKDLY
Sequence of Thyroid hormone receptor beta (Homo sapiens) (P10828 whole entry, looked up): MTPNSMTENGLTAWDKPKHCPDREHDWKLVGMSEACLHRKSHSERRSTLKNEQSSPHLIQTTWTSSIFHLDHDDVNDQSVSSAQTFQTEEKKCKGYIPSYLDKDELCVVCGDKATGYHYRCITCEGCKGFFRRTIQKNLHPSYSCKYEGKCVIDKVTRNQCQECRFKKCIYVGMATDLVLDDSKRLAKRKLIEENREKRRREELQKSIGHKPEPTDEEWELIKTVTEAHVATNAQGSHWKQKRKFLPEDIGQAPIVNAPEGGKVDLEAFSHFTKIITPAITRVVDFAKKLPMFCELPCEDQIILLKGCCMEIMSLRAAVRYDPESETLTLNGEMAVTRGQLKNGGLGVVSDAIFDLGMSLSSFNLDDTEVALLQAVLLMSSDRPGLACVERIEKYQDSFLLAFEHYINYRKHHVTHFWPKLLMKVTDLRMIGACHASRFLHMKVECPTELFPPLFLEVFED
Sequence of Luciferin 4-monooxygenase (Photinus pyralis) (P08659 whole entry, looked up): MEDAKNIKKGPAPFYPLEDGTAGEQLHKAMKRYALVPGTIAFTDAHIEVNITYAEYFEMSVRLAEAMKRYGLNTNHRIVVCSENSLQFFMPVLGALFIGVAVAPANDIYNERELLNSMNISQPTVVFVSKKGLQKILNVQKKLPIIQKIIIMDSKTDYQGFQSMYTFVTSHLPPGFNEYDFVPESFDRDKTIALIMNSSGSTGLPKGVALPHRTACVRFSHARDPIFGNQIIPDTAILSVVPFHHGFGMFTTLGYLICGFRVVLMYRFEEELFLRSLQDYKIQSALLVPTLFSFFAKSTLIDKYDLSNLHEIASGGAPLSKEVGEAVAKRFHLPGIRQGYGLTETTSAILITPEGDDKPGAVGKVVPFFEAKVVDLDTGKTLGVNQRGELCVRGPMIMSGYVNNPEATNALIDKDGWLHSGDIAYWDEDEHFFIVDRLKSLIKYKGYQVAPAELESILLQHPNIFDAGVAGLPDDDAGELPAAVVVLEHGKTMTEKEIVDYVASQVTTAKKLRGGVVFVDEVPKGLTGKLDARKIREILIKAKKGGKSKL
Sequence of Voltage-gated inwardly rectifying potassium channel KCNH2 (Homo sapiens) (Q12809 whole entry, looked up): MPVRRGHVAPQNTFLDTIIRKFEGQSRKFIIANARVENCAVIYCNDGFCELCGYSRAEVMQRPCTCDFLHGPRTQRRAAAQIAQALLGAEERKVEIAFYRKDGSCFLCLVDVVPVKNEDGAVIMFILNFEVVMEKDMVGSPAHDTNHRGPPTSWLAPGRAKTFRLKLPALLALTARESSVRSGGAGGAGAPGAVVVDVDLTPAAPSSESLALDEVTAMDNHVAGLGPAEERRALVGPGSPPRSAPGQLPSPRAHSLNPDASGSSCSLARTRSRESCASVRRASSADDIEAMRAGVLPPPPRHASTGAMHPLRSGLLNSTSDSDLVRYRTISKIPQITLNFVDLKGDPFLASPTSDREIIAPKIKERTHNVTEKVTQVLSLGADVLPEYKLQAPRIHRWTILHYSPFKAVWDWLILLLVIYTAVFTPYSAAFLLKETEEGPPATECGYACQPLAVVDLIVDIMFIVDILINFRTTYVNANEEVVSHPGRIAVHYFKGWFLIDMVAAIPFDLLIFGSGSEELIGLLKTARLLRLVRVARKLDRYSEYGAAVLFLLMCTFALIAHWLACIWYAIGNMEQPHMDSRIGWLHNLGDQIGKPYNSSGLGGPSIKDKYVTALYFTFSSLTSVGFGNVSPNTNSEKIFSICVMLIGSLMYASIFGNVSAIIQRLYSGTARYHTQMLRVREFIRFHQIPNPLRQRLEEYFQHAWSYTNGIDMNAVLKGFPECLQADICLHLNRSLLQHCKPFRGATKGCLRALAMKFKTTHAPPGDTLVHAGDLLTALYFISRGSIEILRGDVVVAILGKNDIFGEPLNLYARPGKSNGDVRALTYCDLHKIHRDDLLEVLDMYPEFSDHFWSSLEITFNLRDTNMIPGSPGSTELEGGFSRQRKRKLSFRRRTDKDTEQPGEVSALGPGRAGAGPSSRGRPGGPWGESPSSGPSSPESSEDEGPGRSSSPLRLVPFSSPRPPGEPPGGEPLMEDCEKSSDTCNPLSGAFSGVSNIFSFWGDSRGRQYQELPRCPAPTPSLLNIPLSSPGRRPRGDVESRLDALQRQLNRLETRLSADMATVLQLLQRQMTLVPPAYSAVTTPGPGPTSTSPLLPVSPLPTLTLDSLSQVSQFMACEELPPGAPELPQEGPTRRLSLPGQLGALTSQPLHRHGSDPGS
Sequence of Retinoic acid receptor RXR-alpha (Homo sapiens) (P19793 whole entry, looked up): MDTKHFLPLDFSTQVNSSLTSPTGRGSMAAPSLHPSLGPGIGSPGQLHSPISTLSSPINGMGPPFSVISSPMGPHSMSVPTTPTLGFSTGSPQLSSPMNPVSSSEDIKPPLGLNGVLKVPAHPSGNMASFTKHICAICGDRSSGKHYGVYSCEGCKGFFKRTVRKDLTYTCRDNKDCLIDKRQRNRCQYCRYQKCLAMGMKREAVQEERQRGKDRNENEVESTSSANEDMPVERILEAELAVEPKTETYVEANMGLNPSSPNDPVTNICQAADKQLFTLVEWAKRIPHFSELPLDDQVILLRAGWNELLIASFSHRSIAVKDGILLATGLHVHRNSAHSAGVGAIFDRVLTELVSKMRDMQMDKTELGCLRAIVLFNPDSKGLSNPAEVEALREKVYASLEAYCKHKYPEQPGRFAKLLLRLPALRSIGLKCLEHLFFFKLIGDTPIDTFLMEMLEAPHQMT
Sequence of Vitamin D3 receptor (Homo sapiens) (P11473 whole entry, looked up): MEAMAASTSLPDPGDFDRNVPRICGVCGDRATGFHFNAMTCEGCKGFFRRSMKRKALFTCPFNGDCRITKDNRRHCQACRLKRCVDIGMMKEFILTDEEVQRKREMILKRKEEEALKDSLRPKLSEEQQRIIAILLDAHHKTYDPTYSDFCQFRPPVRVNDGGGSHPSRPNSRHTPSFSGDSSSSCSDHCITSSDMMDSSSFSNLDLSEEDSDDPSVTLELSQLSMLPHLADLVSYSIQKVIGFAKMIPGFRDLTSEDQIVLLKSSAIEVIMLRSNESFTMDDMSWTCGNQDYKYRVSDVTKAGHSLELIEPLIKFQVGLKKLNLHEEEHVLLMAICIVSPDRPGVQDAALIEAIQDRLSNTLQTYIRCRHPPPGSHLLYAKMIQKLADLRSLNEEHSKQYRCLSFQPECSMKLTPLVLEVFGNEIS

c1cc2ccc3cccc4ccc(c1)c2c34
50.8% and 2.37%: max response [2]
-6.58% and -8.62%: max response [8]
inactive: outcome [1] | Potency [3] | outcome [4] | Potency [5] | Potency [6] | outcome [7] | Potency [9] | outcome [10] | max response [12] 0.282% and -8.73% | activity change % (negative = inhibition) [13] 8.95% | Potency [14] | Potency [15]
-9.93% and -1.15%: max response [11]

Nc1ccccc1N
inactive: outcome [1]

Nc1nc2ccc([N+](=O)[O-])cc2s1
inactive: outcome [1]

CN(C)c1ccc(N=NS(=O)(=O)O)cc1
inactive: outcome [1]

COCCOCCO
inactive: outcome [1] | Potency [3] | outcome [4] | Potency [5] | Potency [6] | outcome [7] | Potency [9] | outcome [10] | max response [12] -11.3% and -22% | activity change % (negative = inhibition) [13] 1.33% and -16.2% | Potency [15]
-0.0574%: max response [2]
0.722%: max response [8]
3.81% and -4.43%: max response [11]

O=C(NO)c1ccccc1
inactive: outcome [1]

C[C@]12C[C@H](O)[C@H]3[C@@H](CCC4=CC(=O)CC[C@@]43C)[C@@H]1CC[C@@H]2C(=O)CO
inactive: outcome [1]

Cc1cc(O)ccc1Cl
inactive: outcome [1] | Potency [3] | outcome [4] | Potency [5] | Potency [6] | outcome [7] | Potency [9] | outcome [10] | max response [12] -4.22% | activity change % (negative = inhibition) [13] 1.27% | Potency [14] | Potency [15] | Potency [16] | Potency [17]
-6.7%: max response [8]
3.81%: max response [11]
44.7%: max response [2]
